Screening data (PubChem)
This is a sample that favours compounds with a hit; in the whole collection about 6% have one here.
D1 potentiator: potentiators of human D1 dopamine receptor | HEK293 TREx D1 cells, calcium flux, dopamine EC20 potentiation | AID 504651 | 360,000 compounds, 0.036% hits | potentiation, % at 10 µM; in the data active means potentiation above about 30%
Target sequence (P21728 whole entry, looked up): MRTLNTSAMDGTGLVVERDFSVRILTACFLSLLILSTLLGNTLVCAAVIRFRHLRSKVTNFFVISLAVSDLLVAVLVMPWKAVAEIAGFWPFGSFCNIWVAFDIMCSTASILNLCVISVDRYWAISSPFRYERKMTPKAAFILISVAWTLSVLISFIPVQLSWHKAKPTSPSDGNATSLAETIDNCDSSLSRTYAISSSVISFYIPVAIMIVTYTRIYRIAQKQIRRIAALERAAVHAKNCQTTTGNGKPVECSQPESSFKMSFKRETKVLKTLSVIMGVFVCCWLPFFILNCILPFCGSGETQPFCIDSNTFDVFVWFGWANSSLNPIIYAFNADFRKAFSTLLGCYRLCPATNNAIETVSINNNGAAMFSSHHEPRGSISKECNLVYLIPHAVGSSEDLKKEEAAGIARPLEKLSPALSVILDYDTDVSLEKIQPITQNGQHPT
D1 ag: human D1 receptor agonism. activation, % at 2 µM. 360,000 compounds, 1% hits. HEK293 T-REx D1 cells, calcium flux, agonist mode. AID 504660. P21728; in the data active means activation above about 30%
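Agonism was scored from calcium flux recorded over 180 s (1 read/s) after pintool compound addition, following a 10-cycle baseline. Cells were inducible force-coupled HEK293 TREx D1, plated overnight at 30 C and loaded with no-wash calcium dye.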
D3 ag: agonists of human D3 dopamine receptor | P35462 | D3R DiscoveRx beta-arrestin cells, luminescence, 90 min | max activation, % | 410,000 compounds, 0.58% hits | AID 652048; in the data active means max activation above about 30%
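Agonist-mode cell screen: cells plated at 1500/well and incubated overnight at 37 °C, then exposed to library compounds for 90 min at 37 °C. Detection reagent was added for 30–60 min at room temperature, and luminescence was read.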
D1 antagonist: antagonists of human D1 dopamine receptor; P21728; HEK293 TREx D1 cells, calcium flux, dopamine EC80; stronger effect = lower value; activity change, negative = inhibition, % at 10 µM; 360,000 compounds, 3.2% hits; AID 504652; in the data active means activity change below about -30%
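Tetracycline-induced HEK293 Trex D1 cells, force-coupled to calcium, dye-loaded; compounds added and read 180 s, then EC80 dopamine added and calcium flux tracked kinetically another 180 s.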
D3 antag: antagonists of human D3 dopamine receptor; 360,000 compounds, 2.5% hits; D3R cells, DiscoveRx beta-arrestin luminescence, antagonist mode; stronger effect = lower value; max response, negative = inhibition, %; in the data active means max response below about -50%; inconclusive means no clear call, values can overlap the other calls
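Cells plated overnight at 1500 cells/well, then exposed to library compounds with dopamine controls for 90 minutes at 37 degrees C. DiscoveRx reagent added for 30–60 minutes at room temperature; luminescence read, quantitative HTS format.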
Large screens that a line does not name were inactive; ! = not confirmed by another sample.

OC[C@@H](O)[C@H](O)[C@H](O)[C@@H](O)CO	none (no result: D1 potentiator, D1 ag, D1 antagonist, D3 antag)
CCN(C(=O)COC(=O)c1ccccc1NCCO)c1cccc2ccccc12	D1 antagonist -42.6
CCOc1ccc(NC(=O)NCCN2CCN(c3cc(Cl)ccc3C)CC2)cc1	none (no result: D3 antag)
COc1ccc(NC(=O)C[C@H]2C(=O)N(c3ccc(OC)cc3)C[C@@H]2C)cc1	none (no result: D1 potentiator, D1 ag, D1 antagonist)
C[C@@H]1CCCCO[C@@H](CN(C)Cc2ccc(C(F)(F)F)cc2)[C@@H](C)CN([C@H](C)CO)C(=O)c2cc(N(C)C)ccc2O1	none (no result: D1 potentiator, D1 ag, D1 antagonist)
CCCn1c(SCC(=O)Nc2ccc(OC)cc2[N+](=O)[O-])n[nH]c1=O	D1 antagonist -46
Cc1ccc(C(=O)OCn2ncc(Cl)c(Cl)c2=O)cc1	D1 antagonist -47.6, D3 antag -50.7
Cn1c(SCc2ccc(F)cc2)nc2ccc(C(=O)NCc3ccc(F)cc3)cc21	D1 antagonist -32 (no result: D3 antag)
Cc1ccc(C2CCN(C(=O)c3cnn(-c4ccc(C)c(C)c4)c3C3CCN(C(=O)OC(C)(C)C)CC3)C2)cc1 (configuration not stated)	none (no result: D3 antag)
COc1cccc(NC(=O)CCNS(=O)(=O)c2ccc(Br)s2)c1	D1 antagonist -36.7!
C=CCc1ccccc1OCc1nc2ccc(C)cc2[nH]1	D1 antagonist -37.1 (no result: D3 antag)
O=C(CN1CCCCCC1)Nc1ccc(Cl)cn1	none
COc1cc(C2Nc3cc(C)c(C)cc3NC3=C2C(=O)CC(C)(C)C3)ccc1OC(C)=O (configuration not stated)	none
Cc1cc(F)ccc1S(=O)(=O)N1CCCOC1CNC(=O)C(=O)NCCc1ccccc1 (configuration not stated)	D1 antagonist -34.1
Cc1cc(OCCOCCNC(C)C)cc(C)c1Cl	D3 antag -58
CCCCN(C)Cc1c(C)[nH]c2ccccc2c1=O	none
CCOC(=O)c1c(C)c(-c2ccccc2)n(CC(=O)Nc2cccc(C)c2C)c1C	none (no result: D3 antag)
O=C1/C(=C/c2ccncc2)Cc2ccccc21	none
Cc1ccc(NC(=O)CCC(=O)NNC(=O)NC23CC4CC(CC(C4)C2)C3)cc1C	D1 ag 50
CCC(CC)=NNc1cccc([N+](=O)[O-])c1	none
Cc1c(C(=O)Nc2ccc(Oc3ccccc3)cc2)sc2nc3n(c(=O)c12)CCC3	D1 antagonist -50.7
CCCCN(CC)CCCNC(=S)Nc1ccc2nc(N3CCN(CC)CC3)cc(C)c2c1	D3 antag -54
COC(=O)c1ccc(CN(Cc2ccc(OC)c(OC)c2)S(=O)(=O)c2ccc(F)c(C(=O)Nc3cc(C)ccc3C)c2)cc1	none (no result: D3 antag)
CCN(CC)CCN(C(=O)c1ccc2c(c1)OCCO2)c1nc2c(Cl)cccc2s1	D3 antag -62.7
COc1ccc(-c2[nH]c(-c3ccc(Cl)cc3)nc2SCC(=O)Nc2nccs2)cc1	D1 antagonist -32, D3 antag inconclusive
O=C(CN1CCN(c2ccccc2)CC1)Nc1cccc(C(F)(F)F)c1	D3 antag -50
CCOC(=O)c1cccc(NC(=O)c2cc3ccccc3o2)c1	D1 antagonist -42, D3 antag inconclusive
COc1ccccc1/C=C/C=C1\Oc2c(ccc(O)c2CN2CCN(CCO)CC2)C1=O	D1 ag 114, D1 antagonist -31, D3 antag inconclusive
COc1cccc(Cn2nnc(C(=O)NCc3ccccc3Cl)c2N)c1	none (no result: D1 potentiator)
Cc1ccccc1CNC(=O)CCC(=O)N1CC2CCCN2c2ccccc21 (configuration not stated)	none (no result: D3 antag)
O=C(CCn1c(=O)c2ccccc2n(CC(=O)Nc2ccc(F)cc2)c1=O)NCCc1ccccc1	none (no result: D3 antag)
Cc1sc(NC(=O)/C=C/c2ccco2)c(C(=O)OC(C)C)c1C	D3 ag 32
O=c1cc(-c2ccc(F)cc2)nc(SCc2nc(-c3cccc(Cl)c3)no2)[nH]1	none (no result: D3 antag)
O=C(N=c1ccn(-c2nc3ccccc3nc2NS(=O)(=O)c2ccccc2)cc1)c1cccs1	none
C[C@@H](CN1C2=NC[C@H](Cc3ccc(O)cc3)N2C[C@H]1Cc1ccc(O)cc1)NC(=O)CCC1CCCCC1	none
O=C(N/N=C/c1ccccn1)c1cc(C2CC2)[nH]n1	none
CC(CN(C)Cc1ccccc1)OC(=O)c1ccccc1F (configuration not stated)	none
C[C@@H](NC(=O)c1nc[nH]c1C(=O)NCc1ccccc1)c1ccccc1	none
CC(C)N1CCc2c(sc(NC(=O)c3ccco3)c2C(N)=O)C1	none
COc1ccc(C)cc1NC(=O)NC1CCN(Cc2ccccc2)CC1	D3 antag -82.6
C=C1CC[C@@H]2[C@](C)(CO)[C@H](O)CC[C@@]2(C)[C@@H]1/C=C/C1=CCOC1=O	none
O=C(NCc1ccc(F)cc1)c1cccc2c1C(=O)c1ccc(N3CCOCC3)cc1S2(=O)=O	D1 ag 42 (no result: D1 antagonist)
Cc1ccc(C)c(Cn2nnc(C(=O)NCc3ccccc3)c2N)c1	D1 ag 41.1 (no result: D3 antag)
CCN1CCCC(OC(=O)Nc2ccccc2)C1 (configuration not stated)	D3 antag inconclusive
CSc1ccccc1NC(=O)c1ccccc1	D1 antagonist -32.0
Nc1ccc(S(=O)(=O)Nc2ccccc2)cc1	none (no result: D1 potentiator, D1 ag, D1 antagonist, D3 antag)
O=C(Cn1c(SCc2ccccc2)nc2ccccc21)N1CCOCC1	none
O=C(CCS(=O)(=O)c1ccccc1)N1CCN(c2cccc(C(F)(F)F)c2)CC1	none
CCSc1nc2ccccc2n1CC(N)=O	none
Cc1ccc(S(=O)(=O)N(C)Cc2ccc(C(=O)N/N=C3\CC(=O)CC(C)(C)C3)cc2)cc1	D1 antagonist -42
CCOC(=O)c1ccc(NC(=O)Cn2ncc(Cl)c(Cl)c2=O)cc1	D3 antag inconclusive
COc1cccc(-c2sc3ccc(OC)cc3c2-c2ccc(OCCN(C)C)cc2)c1	D3 antag -79 (no result: D1 potentiator, D1 ag, D1 antagonist)
COc1ccc(CCNC(=O)CSc2nnnn2-c2ccccc2OC)cc1OC	D1 antagonist -52, D3 antag inconclusive
Cc1cc(F)ccc1-c1cc(C(=O)NCc2cc(C(F)(F)F)cc(C(F)(F)F)c2)[nH]n1	none (no result: D1 potentiator, D1 ag, D1 antagonist)
COc1ccc2c(c1)CCCN2C(N)=O	none
C=CCn1c(SCC(=O)N2CCC(C)CC2)nc2c([nH]c3ccccc32)c1=O	none (no result: D1 potentiator, D1 ag, D1 antagonist)
CN(C)S(=O)(=O)c1ccc(S(=O)(=O)NCc2cccs2)cc1	none
COc1ccc(C(C(=O)NC2CCCCC2)N(Cc2cccnc2)C(=O)c2snc(C(N)=O)c2N)cc1 (configuration not stated)	D1 antagonist -33.7
